Bioassay records deposited in PubChem by National Center for Advancing Translational Sciences (NCATS).
In the library only some 19% were active in any assay of this set; here they are far more common.
TDP1 cell CPT = growth inhibition of DT40 Tdp1-/-;hTDP1 cells with camptothecin (screen for TDP1 inhibitors); 420,000 compounds, 12% hits; chicken DT40 Tdp1-/-;hTDP1 cells + 20 nM CPT, ATP luminescence, 48 h; AID 686979; Potency, µM (highest dose often 46.2 µM), for inactives: at the top dose activity change, negative = growth inhibition, usual class: inhibitors; note: potency is the fitted concentration of half-maximal effect; nearly all actives have a fitted effect of over 55% in size
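Chicken DT40 Tdp1-/- cells complemented with human TDP1, 400 cells/well, exposed to compounds plus 20 nM camptothecin for at least 48 h at 37 C; viability read as ATP content by CellTiter-Glo luminescence.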
TDP1 inh = blocks human tyrosyl-DNA phosphodiesterase 1 | Potency, µM (series often up to 130 µM), for the others: top-dose activity change, negative = inhibition, most hits filed as inhibitors | AID 485290 | 350,000 compounds, 0.28% hits | Q9NUW8 | recombinant TDP1, AlphaScreen DNA substrate cleavage; note: potency is the fitted concentration of half-maximal effect; nearly all actives have a fitted effect of over 40% in size
Target sequence (Q9NUW8 whole entry, looked up): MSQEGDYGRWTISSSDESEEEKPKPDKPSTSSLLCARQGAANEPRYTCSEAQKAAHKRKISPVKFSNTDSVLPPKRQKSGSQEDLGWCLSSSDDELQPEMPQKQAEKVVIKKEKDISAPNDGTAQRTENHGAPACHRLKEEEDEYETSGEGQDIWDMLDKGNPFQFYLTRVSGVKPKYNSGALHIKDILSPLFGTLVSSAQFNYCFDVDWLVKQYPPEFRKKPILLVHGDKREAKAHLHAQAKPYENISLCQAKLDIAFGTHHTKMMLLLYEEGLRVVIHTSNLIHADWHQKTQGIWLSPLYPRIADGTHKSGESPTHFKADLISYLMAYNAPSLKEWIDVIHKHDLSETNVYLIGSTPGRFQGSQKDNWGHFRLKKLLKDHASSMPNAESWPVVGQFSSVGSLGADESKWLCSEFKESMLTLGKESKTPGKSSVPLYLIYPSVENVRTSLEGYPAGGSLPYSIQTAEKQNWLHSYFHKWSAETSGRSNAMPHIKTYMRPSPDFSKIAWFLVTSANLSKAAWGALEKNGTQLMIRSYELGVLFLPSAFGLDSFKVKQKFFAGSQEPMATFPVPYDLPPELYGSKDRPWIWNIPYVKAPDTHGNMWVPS
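Enzyme-compound mixtures sat 15 min at room temperature, followed by a 5 min reaction with 15 nM final substrate and 10 min with AlphaScreen beads. Recombinant human Tdp1 was used at 1 nM final.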
ELG1 repair inh = ELG1-dependent DNA repair inhibition; HEK293T ELG1-luciferase reporter, luminescence, 16 h; DNA damage induced by 5-fluorouridine; Potency, µM (top dose mostly 46.1 µM), for inactives: at the highest dose activity change, negative = inhibition, hits mostly inhibitors; 330,000 compounds, 2.3% hits; AID 504467; note: potency is the fitted concentration of half-maximal effect; nearly all actives have a fitted effect of over 55% in size
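Overnight (16 hr) co-exposure of 2,000 cells/well to 5-fluorouridine and compound at 37 °C preceded detection. Luciferase was quantified via ONE-Glo luminescence; loss of signal denotes inhibition.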
TDP1 cell noCPT = qHTS for Inhibitors of human tyrosyl-DNA phosphodiesterase 1 (TDP1): qHTS in cells in absence of CPT; AID 686978, 2013; Potency, µM (doses to about 46.2 µM), inactives show at the highest dose activity change, negative = growth inhibition, hits mostly inhibitors; DT40 Tdp1-/- hTDP1 cells, no CPT, ATP luminescence, 48 h; 420,000 compounds, 15% hits; note: potency is the fitted concentration of half-maximal effect; nearly all actives have a fitted effect of over 55% in size
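Compound effects on proliferation are scored in DT40 Tdp1-/-;hTDP1 cells in the absence of CPT. ATP levels (CellTiter-Glo luminescence) are recorded after a ≥48 hr, 37 °C incubation.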
IL-1B inflam inh = inhibitors of inflammasome signaling (IL-1 beta secretion); THP-1 LPS/ATP IL-1B secretion, AlphaLISA, 16 h; hits give low values; activity change, % at 57.5 µM; 360,000 compounds, 4.7% hits; in the data active = activity change below about -50%; inconclusive = mostly about -30% to -49%
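Secreted IL-1B measured by AlphaLISA bead assay after 16 h compound exposure of THP-1 cells; compounds (final up to 57.5 uM) added 1 h before LPS (250 ng/mL) and ATP (1.25 mM) stimulation; lower signal means less secretion.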
Giardia killer = Giardia lamblia killing. Giardia lamblia trophozoite viability. activity change, % at 7.66 µM, hits read low. 340,000 compounds, 0.15% hits. AID 540267; in the data active = activity change below about -80%; inconclusive = between about -30% and that limit;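 note: parasites exposed to compound for two days anaerobically before the ATP read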
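Compounds were tested on trophozoites seeded at 100 cells/well and held 48 hrs at 37 deg C anaerobically. An ATP-based luminescent kit measured the remaining live cells.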
* = called active by the depositor; ! = not active in a repeat; [ ] = remark or other dose. Unless noted, calls come from the whole dose curve; as a rule, active = well fitted curve in the direction sought with a large enough effect; inconclusive = small, poorly fitted or top-dose-only effect, or another doubt; inactive = no such curve, though single readings can be large; an effect the other way counts as inactive or inconclusive. % is set by controls: 0 for no effect and ±100 for the full control effect.

Results for CCOC(=O)[C@]12CCCC=C1N(Cc1ccccc1)C(=O)[C@H](CC(=O)NCCCCc1ccccc1)C2 ?
TDP1 cell CPT: inconclusive; TDP1 cell noCPT: inconclusive; IL-1B inflam inh: -3

Results for C/C(=N/OC(=O)C1CC12CCC2)c1ccc(Br)cc1 (centres undefined) ?
TDP1 cell CPT: -3%; TDP1 inh: -2%; ELG1 repair inh: -1%; TDP1 cell noCPT: -5%; IL-1B inflam inh: 33; Giardia killer: 8

Results for COc1ccc(/C=N\NC(=O)c2ccc([N+](=O)[O-])c(C)c2)cc1COc1ccccc1C(N)=O ?
TDP1 cell CPT: -29%; TDP1 inh: 7%; ELG1 repair inh: inconclusive; TDP1 cell noCPT: -21%; IL-1B inflam inh: inactive; Giardia killer: 13

Results for O=C1C(c2ccc(F)cc2)N(Cc2ccccc2Cl)C(=O)CN1C1CCCCC1 (centres undefined) ?
TDP1 cell CPT: 23µM*; TDP1 inh: 5%; TDP1 cell noCPT: 21µM*

Results for O=[N+]([O-])c1ccc(OC/C=C2\Oc3ccc([N+](=O)[O-])cc3C2N2CCOCC2)cc1 (centres undefined) ?
TDP1 cell CPT: inconclusive; TDP1 inh: 3%; ELG1 repair inh: inconclusive; TDP1 cell noCPT: 23µM*; IL-1B inflam inh: -59*; Giardia killer: 13

How did CC1CCN(c2nc3c(c(=O)n(C)c(=O)n3C)n2Cc2ccccc2)CC1 do in these assays?
TDP1 cell CPT: -26%; TDP1 inh: 3%; ELG1 repair inh: -19%; TDP1 cell noCPT: inconclusive; IL-1B inflam inh: -62*; Giardia killer: -12

Results for FC(F)(F)c1cccc(-n2c(Cn3nnc4ccccc43)n[nH]c2=S)c1 ?
TDP1 cell CPT: -14%; TDP1 inh: 4%; ELG1 repair inh: 2%; TDP1 cell noCPT: -23%; IL-1B inflam inh: 5; Giardia killer: 14

Results for COc1cc(Br)cc(/C=N/NC(=O)Cc2ccccc2)c1O ?
TDP1 cell CPT: 0.52µM*; TDP1 cell noCPT: 0.46µM*; IL-1B inflam inh: 99; Giardia killer: 1

What do the screens show for `CN1C(=O)c2ccccc2Sc2ccc(NC(=O)Cc3c(F)cccc3Cl)cc21`?
TDP1 cell CPT: 13µM*; TDP1 inh: 2%; TDP1 cell noCPT: 7.3µM*

Results for COc1cccc(NC(=O)CSc2ccc(-c3ccco3)nn2)c1 ?
TDP1 cell CPT: -13%; TDP1 inh: 3%; ELG1 repair inh: 0%; TDP1 cell noCPT: inconclusive; IL-1B inflam inh: -2; Giardia killer: -12

Results for COc1cccc(/C=C/C(=O)Nc2ccccc2N2CCOCC2)c1 ?
TDP1 cell CPT: -10%; TDP1 inh: 1%; ELG1 repair inh: inconclusive; TDP1 cell noCPT: inconclusive; IL-1B inflam inh: -20; Giardia killer: -5

How did CC(=O)c1c(C)[nH]c(C(=O)OCC(=O)N2CCN(S(=O)(=O)c3ccc(C)cc3C)CC2)c1C do in these assays?
TDP1 cell CPT: inconclusive; TDP1 inh: 1%; ELG1 repair inh: 18µM*; TDP1 cell noCPT: inconclusive; IL-1B inflam inh: 8; Giardia killer: 15

Results for COc1ccc(Cn2c(-c3ccc(Br)cc3)c[n+]3ccccc23)cc1 ?
TDP1 cell CPT: 1.8µM*; TDP1 inh: 0%; ELG1 repair inh: inconclusive; TDP1 cell noCPT: 2.1µM*; IL-1B inflam inh: -61*; Giardia killer: -4

Results for COc1cc(C2NC(=O)NC(C)=C2C(C)=O)ccc1O (centres undefined) ?
TDP1 cell CPT: 11%; TDP1 inh: -3%; ELG1 repair inh: 1%; TDP1 cell noCPT: 1%; IL-1B inflam inh: 31; Giardia killer: -8

What do the screens show for `CCOC(=O)n1n[n+]([O-])c2ccccc21`?
TDP1 cell CPT: -12%; TDP1 inh: 3%; ELG1 repair inh: 0%; TDP1 cell noCPT: -17%; IL-1B inflam inh: 0; Giardia killer: -6

How did c1ccc2c(-c3ccc(OCCN4CCCCC4)cc3)c(-c3ccsc3)sc2c1 do in these assays?
TDP1 cell CPT: 16µM*; TDP1 inh: 8%; ELG1 repair inh: -3%; TDP1 cell noCPT: 16µM*; IL-1B inflam inh: -4; Giardia killer: 9

Results for O=C(NNc1nc2ccc(F)cc2s1)c1cccc(F)c1 ?
TDP1 cell CPT: 12µM*; TDP1 inh: -3%; ELG1 repair inh: inconclusive; TDP1 cell noCPT: inconclusive; IL-1B inflam inh: 35; Giardia killer: 12

How did CCCCN(C)CCCNC(=O)CN1C(=O)COc2ccc(S(=O)(=O)N3CCC(C)CC3)cc21 do in these assays?
TDP1 inh: -4%

Results for CN1CCN(C2=Cc3ccccc3Sc3cc(F)ccc32)CC1 ?
TDP1 cell CPT: inconclusive; TDP1 inh: 10%[56.1 µM]; ELG1 repair inh: -10%; TDP1 cell noCPT: 22µM*; IL-1B inflam inh: inconclusive; Giardia killer: -1

What do the screens show for `Cn1cc(CN2CCC(C3(c4ccccn4)NC(=O)N(CC4CCCO4)C3=O)CC2)c2ccccc21` (centres undefined)?
TDP1 cell CPT: inconclusive; TDP1 cell noCPT: -20%

Results for O=C(Cn1c(=O)n(-c2cccc(Cl)c2)c(=O)c2sc3ccccc3c21)N1CCCC1 ?
TDP1 cell CPT: inconclusive; TDP1 inh: 1%; TDP1 cell noCPT: 15µM*

How did C/C(=N\NC(=O)CCC(=O)O)c1c(-c2ccccc2)c2cc(Br)ccc2[nH]c1=O do in these assays?
TDP1 cell CPT: -14%; ELG1 repair inh: 0%; TDP1 cell noCPT: 11%; IL-1B inflam inh: 6; Giardia killer: 22

Results for CC(=O)N1c2ccccc2C(=O)C1N1CCN(c2cccc(C)c2C)CC1 (centres undefined) ?
TDP1 cell CPT: -15%; TDP1 inh: 3%; TDP1 cell noCPT: -20%

What do the screens show for `O=C(CSc1nnc(-c2ccccc2)n1Cc1ccccc1)NNC(=O)c1ccccc1O`?
TDP1 cell CPT: 16µM*; TDP1 inh: 8%; ELG1 repair inh: inconclusive; TDP1 cell noCPT: 26µM*; IL-1B inflam inh: 10; Giardia killer: 18

Results for COc1cccc(OCc2cc(C3Nc4ccccc4C(=O)N3Cc3ccco3)ccc2OC)c1 (centres undefined) ?
TDP1 cell CPT: inconclusive; TDP1 inh: 5%; ELG1 repair inh: inconclusive; TDP1 cell noCPT: inconclusive; IL-1B inflam inh: -27; Giardia killer: -1

How did CCn1c(/C=C/N(C)c2ccccc2)[n+](CC)c2ccc(Cl)cc21 do in these assays?
TDP1 cell CPT: 0.58µM*; TDP1 inh: 0%; ELG1 repair inh: inconclusive; TDP1 cell noCPT: 1.3µM*; IL-1B inflam inh: -98*; Giardia killer: 9
